Each structure is given as a SMILES string. The panel holds about 83,000 compounds, 20% with a hit somewhere; the sample as a whole holds those more often.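 Interpretation: 100, growth as untreated; towards 0, rising growth inhibition; 0, no net growth; 0 to -100, cell death. Compounds scoring below 10 were considered active.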 A number with no mark means an inactive call. The source made the active and inactive calls.

Common to all, as to assay: NCI-60 one-dose screen, 48 h (100 = growth as untreated, 0 = no growth, -100 = all killed)
Common to all, as to conditions: 10 µM unless noted

Experiment [1] relates to NCI-H23 lung.
In experiment [2] the test system is NCI-H226 lung.
Experiment [3] concerns NCI-H322M lung.
Experiment [4] has as its system HOP-62 NSCLC.
The test system of experiment [5] is NCI-H460 lung.
Experiment [6] has as its system HOP-92 NSCLC.
The subject of experiment [7] is NCI-H522 lung.
Experiment [8] concerns A549/ATCC NSCLC.
Experiment [9] concerns 786-0 renal.
Experiment [10] relates to COLO 205 colon.

Turning to `COc1cc(-c2nc(SCCC(C)C)nc(Nc3ccccc3)c2C#N)cc(OC)c1OC`, the growth is 97.1% in experiment [1]; 101% in experiment [2]; 103% in experiment [3]; 114% in [4]; 101% in [5]; 86.8% in experiment [6]. For the same compound, the growth is 80.6% in [7], 91.5% in experiment [8], 91.7% in experiment [9] and 99.1% in experiment [10].

Regarding `O=C1COCCN1c1ccc(NCc2cn(Cc3cccc4ccccc34)c3ccccc23)cc1`, the growth in [1] is 84%; in experiment [2], 5.06% (active); in experiment [3], 91.5%; in experiment [4] it was 84.3%; in experiment [5], 64.4%; in experiment [6], 72.6%. Moreover, the growth in [7] is 86.3%; in experiment [8], 87.7%; in experiment [9] it was 98.8%; in [10] it was 93.6%.

For the compound `CSc1nc(=S)c2nc(SC)n(-c3ccccc3)c2[nH]1`, the growth in [1] was 103%; in experiment [2], 90.8%; in experiment [3], 96.8%; in [4] it was 85.5%; in experiment [5], 95.5%; in experiment [6] it was 77.6%. Also, the growth is 70.1% in [7], 97.8% in experiment [8], 101% in [9] and 101% in experiment [10].

As for `NC(=O)c1cccc(-c2ccc(S(=O)(=O)Nc3ccc4c(c3)N(C(=O)C3CC3)CCC4)cc2)c1`, the growth in [1] is 48%; in [2], 63.7%; in [3] it was 70%; in experiment [4] it was 38.4%; in [5], 17.1%; in experiment [6] it was 33.7%. Also, the growth in experiment [7] was 7.75% (active); in experiment [8], 50.8%; in [9], 100%; in experiment [10] it was 43.6%.

Take `CCOC(=O)c1cc(C#N)n2ncc3ccccc3c12`: the growth in experiment [1] is 94.1%; in experiment [2], 91.2%; in experiment [3], 102%; in experiment [4] it was 90.8%; in experiment [5], 101%; in experiment [6] it was 80.7%. For the same compound, the growth in experiment [7] was 93.3%; in [8] it was 100%; in [9] it was 95.7%; in experiment [10], 118%.

In the case of `COc1ccc(/C=C2\N=C(Nc3ccccc3)N(NC(=O)c3ccccn3)C2=O)cc1`, the growth in experiment [1] is 101%; in [2] it was 98.1%; in experiment [3], 106%; in [4], 107%; in experiment [5], 99.7%; in [6] it was 95.8%. For the same compound, the growth is 90% in experiment [7], 99.1% in experiment [8], 96.4% in experiment [9] and 115% in experiment [10].

`C=C(C)[C@@H]1CC[C@]2(C(N)=O)CC[C@]3(C)[C@H](CC[C@@H]4[C@@]5(C)C/C(=C/c6cccnc6)C(=O)C(C)(C)[C@@H]5CC[C@]43C)[C@@H]12`: the growth in experiment [1] is 18.9% [100 µM]; in experiment [2], 9.08% [100 µM] (active); in experiment [3], 12.7% [100 µM]; in experiment [4] it was 3.06% [100 µM] (active); in experiment [5], -42.8% [100 µM] (active); in experiment [6], 16.8% [100 µM]. The growth in experiment [7] was -16.8% [100 µM] (active); in [8] it was 14.2% [100 µM]; in experiment [9] it was 18.1% [100 µM]; in experiment [10] it was -23.6% [100 µM] (active).

Regarding `Cc1cc(C)nc(SCC(=O)Nc2cccc(N=Cc3ccccc3O)c2)n1`, the growth is 98% in [1]; 93.8% in experiment [2]; 101% in experiment [3]; 102% in experiment [4]; 101% in [5]; 77.4% in experiment [6]. In addition, the growth in experiment [7] was 86.6%; in [8] it was 101%; in [9], 103%; in experiment [10], 105%.

`O=C(Oc1ccc(Cl)cc1[N+](=O)[O-])Oc1ccc(Cl)cc1[N+](=O)[O-]`: the growth in [1] is 105%; in [2], 117%; in [3], 122%; in experiment [4] it was 113%; in experiment [5], 111%; in [6], 93.4%. The growth was 104% in experiment [7], 99.2% in experiment [8], 119% in [9] and 122% in [10].

As for `Cn1cc(-c2noc(-c3cn(C)c4ncccc34)n2)c2cc(Cl)ccc21`, the growth is 91.5% in experiment [1]; 115% in [2]; 91.2% in experiment [3]; 93.2% in [4]; 88% in experiment [5]; 135% in experiment [6]. In addition, the growth was 7.71% (active) in experiment [7], 79.7% in [8], 95.4% in [9] and 91.9% in experiment [10].

`C[C@@H]1C[C@H]2C(=O)O[C@@H](C)[C@H](NC(=O)[C@H](Cc3cc(F)cc(F)c3)NC(=O)Nc3ccc(Cl)cc3F)C(=O)N3C[C@H](O)C[C@H]3C(=O)N3CCN(C)C[C@H]3C(=O)N[C@@H](C)C(=O)N2C1`: the growth in experiment [1] was 36.2%; in experiment [2] it was 52.6%; in [3], 72.8%; in experiment [4] it was 47.8%; in experiment [5], 36%; in experiment [6], 37.8%. Besides, the growth in experiment [7] is 26.7%; in experiment [8], 53.6%; in experiment [9], 74.1%; in experiment [10], 12%.

`CC(C)CCNCC(C)(C)O`: the growth in experiment [1] was 101%; in [2], 111%; in experiment [3] it was 106%; in experiment [4] it was 95.5%; in experiment [5] it was 114%; in experiment [6], 96.6%. For the same compound, the growth was 98.7% in experiment [7], 105% in experiment [8], 111% in experiment [9] and 118% in experiment [10].

These data come from PubChem BioAssay (NCI).
